Source: PubChem
Hits are enriched below; roughly 31% of the tested compounds scored in any of these assays.
CYP2C19 activ: cytochrome P450 2C19 (human) activation; P33261; recombinant CYP2C19, luciferin-H EGE luminescence; active compounds read high; 0 = fully inhibited enzyme, 1 = untreated enzyme; activation factor at 5 µM; 96,000 tested, under 10 active; AID 1025;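 active = activation factor of at least 2 at 5 µM in the primary screen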
PLAP act: human PLAP activation; activation fold at 20 µM; 96,000 compounds, 1.2% hits; purified PLAP enzyme, luminescent substrate read-out; active compounds read high; P05187; in the data active = activation fold above about 2
CYP2C9 inhib: inhibitors of human CYP2C9. 96,000 compounds, 20% hits. inhibition, % at 5 µM. AID 777. CYP2C9 Supersomes, luciferin-H conversion, luminescence. P11712;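 active = blocking of liver enzyme CYP2C9 beyond about 50% at 5 µM, limit read from the data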
Target sequence (P11712 whole entry, looked up): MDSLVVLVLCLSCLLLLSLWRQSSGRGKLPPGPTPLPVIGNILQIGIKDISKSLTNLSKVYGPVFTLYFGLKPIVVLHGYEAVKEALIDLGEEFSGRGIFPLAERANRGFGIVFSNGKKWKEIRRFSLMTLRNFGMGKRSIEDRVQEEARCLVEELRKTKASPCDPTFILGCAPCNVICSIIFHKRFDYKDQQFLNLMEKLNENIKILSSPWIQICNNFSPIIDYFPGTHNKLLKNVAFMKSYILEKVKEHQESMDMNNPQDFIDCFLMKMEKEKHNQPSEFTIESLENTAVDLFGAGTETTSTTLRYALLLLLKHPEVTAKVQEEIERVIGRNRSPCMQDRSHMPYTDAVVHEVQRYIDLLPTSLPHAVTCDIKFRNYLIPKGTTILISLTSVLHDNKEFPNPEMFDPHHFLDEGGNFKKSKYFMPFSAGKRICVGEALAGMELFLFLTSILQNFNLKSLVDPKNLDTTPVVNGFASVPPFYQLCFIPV
CYP2C9 act: activators of human CYP2C9; P11712; recombinant CYP2C9, luciferin-H conversion, luminescence; active compounds read high; factor 1 = untreated enzyme, 0 = blocked; activation factor at 5 µM; 96,000 compounds, 1.4% hits;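 active = activation factor of 2 or more for CYP2C9 at a 5 µM dose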
CYP2C19 inh: inhibitors of human CYP2C19; AID 778; inhibition, % at 5 µM; P33261; 96,000 compounds, 21% hits; CYP2C19 Supersomes, luciferin-H EGE luminescence, 30 min;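 active = CYP2C19 inhibition above a set limit at 5 µM in the primary screen, cut at about 50% in these data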
A number is an active result; . = inactive.

SMILES | CYP2C19 activ | PLAP act | CYP2C9 inhib | CYP2C9 act | CYP2C19 inh
COc1ccc(-n2cnc3c(cnn3CCC#N)c2=N)cc1 | . | . | . | . | 77.3
CCN1C=C(Cc2ccc(OC)cc2)C2=C(C1)C(c1ccc(OC)cc1)C(C#N)=C(N)O2 (configuration not stated) | . | . | . | . | .
Cc1cc(NC(=O)C2C3C(=O)N(Cc4ccc(Cl)cc4)C(C(=O)NC4CCCCC4)C34C=CC2(C)O4)no1 (configuration not stated) | . | . | . | . | .
O=C1c2ccccc2C(=O)N1CCn1nc(Cl)nc1Cl | . | . | . | . | .
O=S(=O)(NCCc1ccccc1)c1ccc(S(=O)(=O)N2CCCCC2)cc1 | . | . | . | . | .
Cc1nn(C)c(Cl)c1NC(=O)OCc1ccccc1 | . | . | . | . | .
O=C(NCCN1Cc2ccccc2C1=O)c1cccs1 | . | . | . | . | 77
COc1ccc(C(=O)N2CCN(S(=O)(=O)c3ccc(Cl)cc3)CC2)cc1OC | . | . | . | . | .
CCOC(=O)c1ccc(NC(=O)Nc2c(C)nn(C)c2C)cc1 | . | . | . | . | .
COCc1nnc(NS(=O)(=O)c2ccccc2)s1 | . | . | . | . | .
Cc1ccc(-c2nn3c(C)nnc3s2)cc1NC(=O)c1cccnc1 | . | . | 60.0 | . | 50.5
Cc1ccc(N(C(C)C(=O)N2CCC(C)CC2)S(C)(=O)=O)cc1C (configuration not stated) | . | . | . | . | .
Cc1cc(C)c(S(=O)(=O)Nc2ccc[nH]c2=O)c(C)c1 | . | 2 | . | 4 | 85
c1ccc(CCNc2ncnc3scc(C4COc5ccccc5O4)c23)cc1 (configuration not stated) | . | . | 73 | . | 57
Cc1nc2c(cnn2-c2ccc(Cl)cc2)c(=O)n1-c1ccc(N2CCC(C)CC2)cc1 | . | . | . | . | .
Cc1ccc(C(=O)Nc2nc(C)c(C)s2)o1 | . | . | . | . | .
COc1ccc(Cn2nc(C)cc2C)cc1OC | . | . | . | . | .
O=C(c1cccc(C(F)(F)F)c1)N1CCN(c2cc(=O)[nH]nc2-c2ccccc2)CC1 | . | . | . | . | .
CC(C)CNS(=O)(=O)c1ccc(CCC(=O)Nc2ccc3c(c2)OCO3)cc1 | . | . | . | . | .
Cc1ccc2[nH]c(=O)c3cc(C(=O)N(CCCOC(C)C)Cc4ccco4)sc3c2c1 | . | . | 58 | . | .
C=CCN(CC=C)C(=O)c1ccccc1NC(=O)c1ccccc1C | . | . | . | . | 51
Cn1c(SCCSc2nnc(-c3ccccc3)n2C)nnc1-c1ccccc1 | . | . | . | . | .
CN(C)c1ccnc(SCc2ccccc2Cl)c1C#N | . | . | . | . | 70
c1ccc(OCc2nn3c(-c4ccco4)nnc3s2)cc1 | . | . | . | . | 67
N#CC12CCCCC1CC1CCCCC1(C#N)N2Cc1cccnc1 (configuration not stated) | . | . | . | . | .
SMILES | CYP2C19 activ | PLAP act | CYP2C9 inhib | CYP2C9 act | CYP2C19 inh
C=CCn1c(SCC(=O)Nc2ccccc2)nnc1-c1cccc(S(=O)(=O)N2CCOCC2)c1 | . | . | 54.7 | . | 66.5
COc1ccc(Cl)cc1NC(=O)CSc1nnc(-c2ccncc2)n1CC1CCCO1 (configuration not stated) | . | . | . | . | 60
O=C(CCn1c(=O)[nH]c2ccccc2c1=O)N1CCN(c2ccc(Cl)cc2)CC1 | . | . | . | . | .
NC(=O)CSc1ncnc2c1cnn2Cc1ccccc1 | . | . | . | . | .
COC(=O)c1cccc(NC(=O)C2COc3ccccc3O2)c1C (configuration not stated) | . | . | . | . | 64
CC(C)CC1C(C#N)=C(N)Oc2n[nH]c(-c3cccs3)c21 (configuration not stated) | . | . | . | . | 67
Cc1cccc(C(=O)NN2C(=O)C3C(c4ccccc4)C=CC(c4ccccc4)C3C2=O)c1 (configuration not stated) | . | . | . | . | .
CC(=O)N1CCN(CC(=O)Nc2c(Cl)cc(Cl)cc2Cl)CC1 | . | . | . | . | .
Cn1nnnc1SCC(=O)NCCc1ccc(Cl)cc1 | . | . | . | . | .
Cc1ccccc1C(=O)Nc1ccccc1-n1cccc1 | . | . | . | . | .
CSc1nnnn1-c1cccc(O)c1 | . | . | . | 2.4 | .
CN(C)S(=O)(=O)c1ccc(C(=O)N(c2ccccn2)c2ccccn2)cc1 | . | . | . | . | .
CC(=O)N(CCCCN1C(=O)c2ccccc2C1=O)c1ccc(C)cc1 | . | . | . | . | .
O=C(N/N=C/c1cn(-c2ccccc2)nc1-c1ccc(F)cc1)c1ccc2c(c1)OCO2 | . | . | 64.4 | . | .
COC(=O)C1=C(C)N(c2cccc(C(C)=O)c2)C(=O)C1 | . | . | . | . | .
O=C(COC(=O)C1=COCCO1)Nc1ccccc1Oc1ccccc1 | . | . | . | . | .
O=c1oc2ccccc2c2c1ncn2CCN1CCOCC1 | . | . | . | . | 50
O=C(c1cccc2cccc(O)c12)N1CCCCC1 | . | . | . | . | .
CCn1c(SCC(=O)Nc2nnc(C)s2)nnc1-c1ccncc1 | . | . | . | . | .
Cc1ccc(C(=O)c2cc([N+](=O)[O-])ccc2N2CCN(C)CC2)cc1 | . | . | . | . | .
Cc1ccc(-c2noc(C3CCCN(S(=O)(=O)c4ccc5ccccc5c4)C3)n2)o1 (configuration not stated) | . | . | . | . | .
COc1ccc(S(=O)(=O)N2CCCC2C(=O)Nc2nccs2)cc1 (configuration not stated) | . | . | . | . | .
CCC(NC(=O)NCCCn1ccnc1)(C(F)(F)F)C(F)(F)F | . | . | 85 | . | 97
CCCCn1c(SCC(=O)c2ccc3c(c2)OCCO3)nnc1-c1ccoc1C | . | . | 90.1 | . | 96.4
O=C1CC(c2ccccc2)Cc2nc3ncnn3cc21 (configuration not stated) | . | . | . | . | 99
COc1ccc(C(C(=O)NCc2ccccc2)N(Cc2ccc3c(c2)OCO3)C(=O)c2cnccn2)cc1 (configuration not stated) | . | . | 94 | . | 94
COc1ccc(CCN(C(=O)C(F)(F)F)C(C(=O)NC2CCCCC2)c2ccc(C)s2)cc1 (configuration not stated) | . | . | . | . | .
CC(=O)N1CCc2cc(S(=O)(=O)NCCCN3CCN(Cc4ccccc4)CC3)ccc21 | . | . | . | . | 52
Cc1onc(-c2ccccc2Cl)c1C(=O)Nc1ccccc1C(N)=O | . | . | . | . | 56
O=C(c1cc2nc(-c3ccco3)cc(C(F)(F)F)n2n1)N1CCN(c2ccccn2)CC1 | . | . | . | . | .
